UCHL1 block: blocks human UCHL1 ubiquitin-rhodamine cleavage; inhibition, % at 20 µM; purified UCHL1, Ub-rhodamine cleavage fluorescence; hit rate 0.2% among 47,000
USP7 inh: human USP7 deubiquitinase inhibition. inhibition, % at 20 µM. purified USP7, Ub-rhodamine cleavage fluorescence. hit rate 0.3% among 47,000. Q93009. AID 1645854
USP8 inh: blocks human USP8 ubiquitin-rhodamine cleavage; purified USP8, Ub-rhodamine cleavage fluorescence, 30 min; inhibition, % at 20 µM; hit rate 4.2% among 47,000; AID 1645853
Target sequence (P40818 whole entry, looked up): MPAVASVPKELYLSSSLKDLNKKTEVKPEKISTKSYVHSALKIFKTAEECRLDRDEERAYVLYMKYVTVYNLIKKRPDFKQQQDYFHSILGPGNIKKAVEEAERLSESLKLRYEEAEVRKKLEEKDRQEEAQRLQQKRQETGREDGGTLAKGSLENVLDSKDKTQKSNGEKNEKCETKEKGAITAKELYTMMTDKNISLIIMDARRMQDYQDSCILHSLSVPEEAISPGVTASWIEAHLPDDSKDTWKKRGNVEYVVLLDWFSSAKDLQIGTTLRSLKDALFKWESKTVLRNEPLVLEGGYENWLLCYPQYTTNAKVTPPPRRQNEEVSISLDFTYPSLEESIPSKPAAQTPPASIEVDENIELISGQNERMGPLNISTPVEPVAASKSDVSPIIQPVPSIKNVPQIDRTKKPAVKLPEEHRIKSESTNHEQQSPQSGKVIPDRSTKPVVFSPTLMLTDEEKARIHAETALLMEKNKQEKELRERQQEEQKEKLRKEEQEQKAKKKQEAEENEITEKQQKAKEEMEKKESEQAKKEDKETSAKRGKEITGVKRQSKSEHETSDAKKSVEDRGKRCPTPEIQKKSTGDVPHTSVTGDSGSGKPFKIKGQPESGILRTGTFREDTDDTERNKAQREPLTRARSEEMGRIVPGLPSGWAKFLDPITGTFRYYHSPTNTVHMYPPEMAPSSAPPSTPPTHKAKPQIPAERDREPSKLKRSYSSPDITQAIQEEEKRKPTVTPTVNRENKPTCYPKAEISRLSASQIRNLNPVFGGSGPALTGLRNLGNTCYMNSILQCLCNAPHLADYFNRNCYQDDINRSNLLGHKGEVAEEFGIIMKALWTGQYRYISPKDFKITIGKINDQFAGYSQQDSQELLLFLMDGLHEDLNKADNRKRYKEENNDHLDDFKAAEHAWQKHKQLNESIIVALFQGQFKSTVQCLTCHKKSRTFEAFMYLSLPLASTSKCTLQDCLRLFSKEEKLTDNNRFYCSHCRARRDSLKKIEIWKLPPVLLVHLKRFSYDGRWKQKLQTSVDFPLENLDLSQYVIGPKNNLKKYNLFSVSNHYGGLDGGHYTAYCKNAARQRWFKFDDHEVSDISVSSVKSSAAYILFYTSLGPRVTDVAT
USP10 inh: inhibitors of human USP10 deubiquitinase. purified USP10, Ub-rhodamine fluorescence, 60 min. inhibition, % at 20 µM. hit rate 1.1% among 47,000. AID 1645856
Numbers without * were called inactive; . = no result given. Only some compounds are listed: those with a hit (about 5% of all), similar ones and a draw of the others. Rule as the data show it: active = inhibition above about 30%; inactive = the rest.

SMILES | UCHL1 block | USP7 inh | USP8 inh | USP10 inh
Fc1ccc(N/C=C/c2ncc(C(F)(F)F)cc2Cl)cc1 | -4 | -2 | 72* | -11
Cc1cc(NC(=O)Cn2c(=O)n(CCCCC(=O)NCc3ccco3)c(=O)c3ccccc32)ccc1Br | 1 | 5 | 84* | 60*
COc1ccc(Cl)cc1C(=O)NNC(=O)c1cc(-c2ccccc2)n[nH]1 | 0 | 15 | 85* | 40*
CC(C)C(=O)N1c2ncnn2C(c2ccccc2Cl)CC1c1ccccc1 (centres undefined) | 4 | 6 | 6 | 4
COc1ccc2c(c1)C(=O)C/C(=C\c1ccc(Cl)cc1)C2 | 8 | 10 | 21 | 8
O=C(CSc1nnc(-c2ccncc2)n1Cc1ccccc1)c1ccc2[nH]c(O)cc2c1 | -5 | -1 | 65* | -3
O=C(Nc1noc2ncccc12)C(c1ccccc1)c1ccccc1 | 1 | 0 | -2 | 3
Cc1cc(C)c2c(n1)nn1c(Nc3ccc(Br)cc3)cc(C)nc21 | -2 | 0 | 4 | -1
COc1ccc(C(=O)Nc2cccc(N3CCCCC3=O)c2)cc1 | 3 | 6 | 4 | 1
COc1cccc(CNC(=O)CCc2nnc3c(=O)n(-c4cccc(F)c4)ccn23)c1 | -3 | -2 | -19 | -2
CCC1CN(CC(=O)Nc2ccccc2OC)c2ccccc2S1 (centres undefined) | -3 | 3 | -3 | -7
Cc1nc(-c2cncc(-c3cc4ccccc4s3)c2)cc(N2CCC3(CC2)OCCO3)n1 | -2 | -2 | -3 | -6
CCCCCn1c(SCC(=O)CC(=O)OCC)nc2cc(C(=O)NCc3ccco3)ccc2c1=O | -6 | -4 | 63* | 7
C[C@@H]1CO[C@@H]2C3=C(C(=O)C=CC3=O)[C@H]3OC(=O)[C@@H]4CCC5[C@@H]1CCC52C34 (some centres undefined) | 11 | -34 | 34* | 34*
Cc1nn(-c2nc3ccccc3[nH]2)c2c1C(c1cccc(F)c1)CC(=O)N2 (centres undefined) | -2 | 0 | 19 | 14
C=C1CC[C@H]2[C@@](C)(COC(C)=O)CCC[C@]2(C)[C@H]1CC/C(C)=C/COC(C)=O | 3 | 12 | 4 | 9
O=c1[nH]c(Cc2ccc([N+](=O)[O-])cc2)nc2scc(-c3ccccc3)c12 | -2 | 0 | -13 | 9
COc1cc(NC(=O)C2Cc3ccccc3O2)cc(OC)c1OC (centres undefined) | -1 | 1 | -1 | -6
CNc1nc2c(c(=O)n1C)CN(C(=O)Nc1cccc3ccccc13)CC2 | 28 | -86 | 90* | 21
Cc1ccc(-c2c(NC(=O)c3cccs3)n(C)c3ccccc3c2=O)cc1 | 6 | 9 | 32* | 16
CCCCCCCc1cc(O)cc(OC(=O)c2c(CCCCCCC)cc(O)cc2O[C@H]2O[C@H](C(O)CO)[C@@H](O)[C@@H]2O)c1 (some centres undefined) | 15 | -4 | 0 | 12
CS(=O)(=O)NC1CCCN(C(=O)Nc2cccc3ccccc23)C1 (centres undefined) | 5 | -8 | 93* | -8
O=C(/C=C/c1ccc(F)cc1)N1CCCc2ccccc21 | -2 | -31 | -4 | 4
Cc1ccc(C(=O)NCCc2nc(-c3ccc4c(c3)OCO4)n[nH]2)cc1F | 2 | -13 | 32* | 1
Cc1cc(Nc2ccc(C)c(Cl)c2)n2nc(-c3ccco3)nc2n1 | -17 | -4 | 35* | -5
SMILES | UCHL1 block | USP7 inh | USP8 inh | USP10 inh
COCCn1ccc2ccn(Cc3nc(-c4cccnc4)no3)c(=O)c21 | 5 | 9 | 56* | -4
CCN(CC)S(=O)(=O)c1ccc2c(c1)NC(=O)C(C)C(=O)N2 (centres undefined) | 4 | 6 | 17 | 1
O=C(NCc1ccccc1CN1CCCC1)c1cccc2cccnc12 | 0 | -18 | 0 | -6
O=C(Nc1ccc2nc(CCc3ccccc3)[nH]c2c1)c1ccncc1 | 1 | 6 | 0 | -3
Nc1ncnc2sc(Nc3ccc([N+](=O)[O-])cc3)nc12 | 7 | 20 | 50* | 13
COc1ccc(C(CNC(=O)c2cc(-c3ccc(Cl)cc3)on2)N2CCOCC2)cc1 (centres undefined) | -1 | 8 | 40* | 25
CCCn1c(-c2ccc(F)cc2)cn2c(-c3ccccc3)c(-c3ccccc3)nc12 | 0 | 3 | 68* | 3
CCn1c(=O)c(C(=O)NCc2cccnc2)c(O)c2ccccc21 | 2 | . | 3 | 1
